“And” between values parts separate entries of the source, which are not always exact repeats. Equal entries are not always repeated. Results filed as inconclusive are left out. Some structures have more than one record in an assay (separate samples or runs), and their calls can disagree. The source made the active and inactive calls. Unless noted, calls come from the whole dose curve; as a rule, active = well fitted curve in the direction sought with a large enough effect in the repeat runs; inconclusive = weak or mixed curves; inactive = no such curve, though single readings can be large; an effect the other way counts as inactive or inconclusive.
Columns and labels:
[1] = qHTS assay for small molecule agonists of the p53 signaling pathway (AID 651631; calls by dose curve; note: nearly all actives have a fitted effect of over 15% in size)
Method in brief: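 Fluorescence intensity from cleaved LiveBLAzer B/G substrate (2 h, room temperature) served as the signal. Beforehand, HCT-116 reporter cells bearing p53 response elements were treated 16 h at 37 °C with DMSO-dissolved compounds.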

[2] = qHTS assay for small molecule agonists of the p53 signaling pathway - cell viability (AID 651633; calls by dose curve; note: nearly all actives have a fitted effect of over 30% in size; note: potency is the fitted concentration of half-maximal effect)
Method in brief: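 p53RE-bla cells, seeded at 4,000 per well and rested 5 h at 37 C/5% CO2, received compounds in DMSO for 16 h at 37 C. CellTiter-Glo was then added, and luminescence was read after 30 min at room temperature to gauge cytotoxicity.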

[3] = qHTS assay for small molecules that induce genotoxicity in human embryonic kidney cells expressing luciferase-tagged ATAD5 - cell viability (AID 651634; calls by dose curve; note: nearly all actives have a fitted effect of over 25% in size)
Method in brief: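 Cytotoxicity counter-readout: after 15.5 hr compound treatment at 37C, live-cell protease activity in ATAD5-luciferase HEK293T cells measured by CellTiter-Fluor fluorescence, 30 min development at 37C.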

[4] = qHTS assay for small molecule disruptors of the mitochondrial membrane potential - cell viability (AID 720634; calls by dose curve;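 note: human HepG2 liver cancer cells; series mostly up to about 83 µM; nearly all actives have a fitted effect of over 20% in size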)
Method in brief: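 Cytotoxicity was quantified from ATP content by CellTiter-Glo luminescence in the same wells as the MMP dye read-out. HepG2 (2,000 cells/well) were plated overnight and exposed to compounds for 1 hr at 37 C.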

[5] = qHTS assay for small molecule disruptors of the mitochondrial membrane potential (AID 720635); note: potency is the fitted concentration of half-maximal effect
Method in brief: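 HepG2 cells (2,000/well) attached overnight at 37C, then took compound for 1 hr at 37C, 5% CO2. Mito-MPS dye was added for 30 min; fluorescence was read at 490/535 nm (monomers) and 540/590 nm (aggregates).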

[6] = qHTS assay to test for compound auto fluorescence at 590 nm (red) in HepG2 cells (AID 720674)
Method in brief: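 Intrinsic compound fluorescence in the red window (Ex/Em 540/590 nm) is measured in attached HepG2 cells exposed for 1 hr, DMSO vehicle as baseline, benchmarked to Rose Bengal sodium.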

[7] = qHTS assay to test for compound auto fluorescence at 535 nm (green) in HepG2 cells (AID 720675)
[8] = qHTS assay to test for compound auto fluorescence at 590 nm (red) in HEK293 cells (AID 720679)
Method in brief: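 Red-channel autofluorescence (Ex/Em 540/590 nm; Rose Bengal sodium reference) was measured after overnight 37C, 5% CO2 exposure of attached HEK293 cells, 2,000 per well in medium with 10% dialyzed FBS.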

[9] = qHTS assay to test for compound auto fluorescence at 535 nm (green) in HEK293 cells (AID 720680)
[10] = qHTS assay to test for compound auto fluorescence at 535 nm (green) in HEK293 cell free culture (AID 720682)
Method in brief: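 Intrinsic compound fluorescence is measured in culture medium containing 10% FBS, with excitation at 485 nm and detection at 535 nm, referenced to fluorescein.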

[11] = qHTS assay to test for compound auto fluorescence at 590 nm (red) in HEK293 cell free culture (AID 720683)
Method in brief: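 Tox21 10K library compounds were pinned into cell-free DMEM with 10% FBS and fluorescence was read at excitation 540 nm. Activity is expressed as Rose Bengal sodium equivalency.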

[12] = qHTS assay to test for compound auto fluorescence at 590 nm (red) in HepG2 cell free culture (AID 720684)
Method in brief: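 Readout: intrinsic compound fluorescence at 590 nm emission after 540 nm excitation, scaled to Rose Bengal sodium. Matrix was cell-free MEM with 10% FBS; DMSO vehicle wells served as control.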

[13] = qHTS assay to test for compound auto fluorescence at 460 nm (blue) in HepG2 cell free culture (AID 720685)
Method in brief: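 Cell-free plates of MEM plus 10% FBS received 23 nL compound or DMSO vehicle; blue-channel (405/460 nm) intensity scored against triamterene as reference fluorophore.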

[14] = qHTS assay to test for compound auto fluorescence at 535 nm (green) in HepG2 cell free culture (AID 720686)
[15] = qHTS assay to test for compound auto fluorescence at 460 nm (blue) in HepG2 cells (AID 720687)
Method in brief: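 Cells (2,000/well in MEM with 10% FBS) attached overnight at 37 C, then were exposed to compound or DMSO for 1 hr at 37 C, 5% CO2. Fluorescence read at Ex/Em 405/460 nm, expressed as triamterene-equivalent signal.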

[16] = target: Glucocorticoid receptor (Homo sapiens) (UniProt P04150); assay: qHTS assay to identify small molecule agonists of the glucocorticoid receptor (GR) signaling pathway (AID 720691; active = well fitted activation curve with a large enough effect in the signal ratio in the repeat runs, not every such curve was filed as active; the % refers to the signal ratio)
Method in brief: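 Agonist-mode qHTS in HeLa cells stably expressing a glucocorticoid-response-element beta-lactamase reporter. Fluorescence intensity read with FRET substrate (2 h, room temperature) after 18 h compound treatment at 37 C.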

[17] = target: Glucocorticoid receptor (Homo sapiens) (UniProt P04150); assay: qHTS assay to identify small molecule antagonists of the glucocorticoid receptor (GR) signaling pathway (AID 720692; active = well fitted inhibition curve with a large enough effect in the signal ratio in the repeat runs, not every such curve was filed as active; the % refers to the signal ratio; note: potency is the fitted concentration of half-maximal effect)
Method in brief: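 Inhibition of dexamethasone-driven (5 nM final) beta-lactamase expression was measured in GRE-reporter HeLa cells over 18 h at 37C. Fluorescence was read after 2 h with the B/G FRET substrate at room temperature.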

[18] = qHTS assay for small molecules that induce genotoxicity in human embryonic kidney cells expressing luciferase-tagged ATAD5 (AID 651632); note: nearly all actives have a fitted effect of over 15% in size
Method in brief: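 A rise in luciferase signal from ATAD5-tagged HEK293T cells marks genetic stress. Cells were exposed to compounds for 16 hr at 37C, 5% CO2, then luciferase was quantified after a 30 min room-temperature incubation with Amplite.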

[19] = qHTS assay to test for compound auto fluorescence at 460 nm (blue) in HEK293 cells (AID 720678)
Method in brief: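 Blue-channel (Ex/Em 405/460 nm) intensity measured in HEK293 cultures after overnight compound exposure at 37C; signal expressed relative to triamterene. Cells plated 2,000 per well in 10% dialyzed FBS medium and allowed 4-5 hr to attach.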

[20] = qHTS assay to test for compound auto fluorescence at 460 nm (blue) in HEK293 cell free culture (AID 720681)
Method in brief: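 Test compounds were pinned into cell-free culture medium (DMEM with 10% FBS) and fluorescence was read directly at Ex/Em 405/460 nm. Signals were expressed as fluorescence equivalents of triamterene, with DMSO vehicle as control.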

Measured: Potency

Glucocorticoid receptor (Homo sapiens), sequence (P04150 whole entry, looked up): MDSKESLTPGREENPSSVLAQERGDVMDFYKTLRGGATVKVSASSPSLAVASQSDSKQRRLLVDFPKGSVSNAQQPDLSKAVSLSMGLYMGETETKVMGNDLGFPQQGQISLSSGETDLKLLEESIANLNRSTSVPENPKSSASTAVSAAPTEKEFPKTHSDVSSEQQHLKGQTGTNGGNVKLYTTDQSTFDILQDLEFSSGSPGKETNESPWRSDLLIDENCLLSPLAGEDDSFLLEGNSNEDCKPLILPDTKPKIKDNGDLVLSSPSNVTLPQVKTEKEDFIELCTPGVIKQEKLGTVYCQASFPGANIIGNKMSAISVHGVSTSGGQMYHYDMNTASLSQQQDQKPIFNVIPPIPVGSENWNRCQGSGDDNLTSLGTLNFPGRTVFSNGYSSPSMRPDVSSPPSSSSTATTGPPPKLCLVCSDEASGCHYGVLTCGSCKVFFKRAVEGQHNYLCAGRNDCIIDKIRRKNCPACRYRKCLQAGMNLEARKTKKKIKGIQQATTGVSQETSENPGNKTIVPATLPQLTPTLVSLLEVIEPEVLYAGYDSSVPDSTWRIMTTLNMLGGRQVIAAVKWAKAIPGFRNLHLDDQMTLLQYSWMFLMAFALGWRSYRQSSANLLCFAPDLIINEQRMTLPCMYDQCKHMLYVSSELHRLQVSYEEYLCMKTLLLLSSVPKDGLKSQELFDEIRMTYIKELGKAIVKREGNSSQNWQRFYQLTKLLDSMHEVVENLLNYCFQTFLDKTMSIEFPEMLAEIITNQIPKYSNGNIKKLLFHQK

Cc1cc(C)cc(O)c1
not listed: [18] | [19] | [20]
inactive: all other assays above

CCc1cccc(O)c1
not listed: [16] | [17] | [18] | [19] | [20]
inactive: all other assays above

Cc1ccc([N+](=O)[O-])cc1N
not listed: [1] | [3] | [16] | [17]
inactive: all other assays above

CC/C(C)=N/O
not listed: [1] | [20]
inactive: all other assays above

CCCCC(CC)COC(=O)c1ccc(C(=O)OCC(CC)CCCC)cc1 (stereo not given)
not listed: [1] | [16] | [17] | [20]
inactive: all other assays above

O=C(O)Cc1c[nH]c2ccccc12
not listed: [18] | [19] | [20]
inactive: all other assays above

COc1cc(NC(=O)CC(C)=O)c(OC)cc1Cl
active: [17] 54.9 µM
not listed: [1] | [20]
inactive: all other assays above

O=C1CCCCCCCCCCC1
not listed: [1] | [3] | [20]
inactive: all other assays above

COc1ccc([C@@H]2CC(=O)c3c(O)cc(O[C@@H]4O[C@H](CO[C@@H]5O[C@@H](C)[C@H](O)[C@@H](O)[C@H]5O)[C@@H](O)[C@H](O)[C@H]4O)cc3O2)cc1OC
not listed: [1] | [16] | [17] | [20]
inactive: all other assays above

OCc1ccc(Cl)cc1Cl
not listed: [16] | [17] | [18] | [19] | [20]
inactive: all other assays above

CC(COCC(C)OC(=O)c1ccccc1)OC(=O)c1ccccc1 (stereo not given)
not listed: [1] | [3]
inactive: all other assays above

CC(C)=CCC/C(C)=C/C=O
not listed: [1] | [20]
inactive: all other assays above

CCN(CC)CCNC(=O)c1ccc(N)cc1
active: [5] 13.3 µM
not listed: [1] | [3] | [16] | [17]
inactive: all other assays above

CCCCCCCCO
not listed: [1] | [3] | [19]
inactive: all other assays above

CS(=O)(=O)c1ccc(Cl)cc1
not listed: [1] | [18]
inactive: all other assays above

COc1ccc2cc3[n+](cc2c1OC)CCc1cc2c(cc1-3)OCO2
inactive and 30.9 µM (active): [2]
active: [5] 1.68 µM and 870 nM
not listed: [1] | [3] | [17] | [19]
inactive: all other assays above

CC(C)(CO)CO
not listed: [1] | [5] | [18]
inactive: all other assays above

COc1c(Cl)ccc(Cl)c1C(=O)O
not listed: [1] | [3] | [16] | [17] | [18]
inactive: all other assays above

Cc1ccc(C(C)C)cc1
not listed: [1] | [3] | [18]
inactive: all other assays above

OCC(CO)(CO)CO
not listed: [1] | [16] | [17] | [18]
inactive: all other assays above

NC(N)=S
not listed: [1] | [3] | [20]
inactive: all other assays above

O=C(c1ccccc1)c1ccc(O)c(O)c1O
active: [5] 48.6 µM
not listed: [1] | [3] | [18] | [20]
inactive: all other assays above

CN1Cc2c(N)cccc2C(c2ccccc2)C1 (stereo not given)
not listed: [1] | [2] | [3]
inactive: all other assays above

OCC(O)CS (stereo not given)
not listed: [1] | [5] | [18]
inactive: all other assays above

Cc1nnc(NS(=O)(=O)c2ccc(N)cc2)s1
not listed: [1] | [3] | [16] | [17] | [18]
inactive: all other assays above
